# Results published in PubChem BioAssay (NCATS).
# Results filed as inconclusive are left out. The list shows a part of the results. Where a call stands in place of a potency, no number is given. The source made the active and inactive calls. Unless noted, calls come from the whole dose curve; as a rule, active = well fitted curve in the direction sought with a large enough effect; inconclusive = small, poorly fitted or top-dose-only effect, or another doubt; inactive = no such curve, though single readings can be large; an effect the other way counts as inactive or inconclusive.
# Columns and labels:
# [1] = target: Dual specificity protein kinase CLK4 (Homo sapiens) (UniProt Q9HAZ1); assay: qHTS Assay for Inhibitors of CDC-like Kinase 4 (ADP-FP Assay) (AID 1795);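 note: recombinant human CLK4 phosphorylating RS repeat peptide at 1 µM ATP; nearly all actives have a fitted effect of over 60% in size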
# Summary of the method: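 FP readout: Orange Transcreener ADP2 tracer (4 nM) plus ADP antibody, read after 30 min at room temperature. Kinase step: 6.25 nM Clk4, 100 uM RS peptide, 1 uM ATP, pH 7.5, 1 h.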
# [2] = Cytotoxicity counterscreen for inhibitors of SARS-CoV-2 cell entry (AID 1645845; calls by dose curve; note: nearly all actives have a fitted effect of over 50% in size); settings: outcome: dose series up to 57.1 µM unless noted
# Summary of the method: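 ATP-content luminescence (ATPLite 1step, 15 min RT) read after 48 h compound exposure of Expi293F cells stably expressing human ACE2; normalized to cells-only wells and media-only wells.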
# [3] = Primary qHTS to identify inhibitors of SARS-CoV-2 cell entry (AID 1645846; calls by dose curve; note: nearly all actives have a fitted effect of over 45% in size); settings: SARS-CoV-2 pseudovirus cell entry assay, luminescence; activity change, negative = inhibition: at 57.1 µM (top of the series) unless noted
# Summary of the method: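 HEK293-ACE2 (Expi293F, stable hACE2), 1500 cells/well, o/n 37C; cpd 23 nL pin, 1 h; MLV-PP w/ SARS-CoV-2-S (Wuhan-Hu-1, Δ19 C-term); 48 h 37C; Bright-Glo luminescence; normalized vs S-PP and bald PP.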
# [4] = target: Glutathione peroxidase 1 (Homo sapiens) (UniProt P07203); assay: Primary qHTS Assay for Inhibitors of Recombinant Selenoprotein Glutathione Peroxidase 1 (GPX1) (AID 1845191); note: nearly all actives have a fitted effect of over 65% in size
# Summary of the method: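 NADPH consumption tracked by fluorescence at 340/450 nm between t=0 and t=15 min, room temperature. Final mix: 10 nM GPX1, 100 nM glutathione reductase, 1 mM GSH, 0.5 mM NADPH, 0.5 mM cumene hydroperoxide, 0.01% BSA; 30 min compound–enzyme preincubation.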
# [5] = target: Phospholipid hydroperoxide glutathione peroxidase GPX4 (Homo sapiens) (UniProt P36969); assay: Primary qHTS Assay for Inhibitors of Recombinant Selenoprotein Glutathione Peroxidase 4 (GPX4) (AID 1845192); note: nearly all actives have a fitted effect of over 65% in size
# Summary of the method: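 NADPH consumption followed by fluorescence at 340/450 nm, t=0 and after 15 min at room temperature. Reaction started with cumene hydroperoxide (0.5 mM final) after 30 min compound–GPX4 preincubation; final 200 nM GPX4, 100 nM GR, 1 mM GSH, 0.5 mM NADPH.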
# [6] = target: Tumor susceptibility gene 101 protein (Homo sapiens) (UniProt Q99816); assay: qHTS Assay for Iinhibitors of HIV-1 Budding by Blocking the Interaction of PTAP/TSG101: Hit Validation (AID 651600); note: potency is the fitted concentration of half-maximal effect; nearly all actives have a fitted effect of over 70% in size
# Summary of the method: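 Tsg101 binding domain 10 uM + FITC-PTAP peptide 50 nM (final), 10 mM HEPES pH 7.5/0.15 M NaCl/0.01% Tween 20/3 mM EDTA/0.1 mM TCEP; 20 min RT; FP read, FITC filters.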
# [7] = target: Cytochrome P450 2D6 (Homo sapiens) (UniProt P10635); assay: Cytochrome P450 family 2 subfamily D member 6 (CYP2D6) small molecule antagonists: luciferase biochemical (cell-free) qHTS assay (AID 1645840; active = well fitted curve in the direction sought with a large enough effect in the repeat runs; an effect the other way counts as inactive or inconclusive; note: potency is the fitted concentration of half-maximal effect; nearly all actives have a fitted effect of over 55% in size)
# Summary of the method: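 P450-Glo CYP2D6 system: proluciferin substrate converted by enzyme to luciferin, read by luminescence proportional to activity. Enzyme-substrate mix with compound 10 min at room temperature, then NADPH regeneration 1 h before detection reagent.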
# [8] = target: Cytochrome P450 3A4 (Homo sapiens) (UniProt P08684); assay: Cytochrome P450 family 3 subfamily A member 4 (CYP3A4) small molecule antagonists: luciferase qHTS assay (AID 1645841; active = well fitted curve in the direction sought with a large enough effect in the repeat runs; an effect the other way counts as inactive or inconclusive; note: nearly all actives have a fitted effect of over 45% in size)
# Summary of the method: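 Luminescent CYP3A4 activity readout: compounds plus enzyme-substrate mix 10 min at room temperature, reaction started with NADPH regenerating system for 1 h, stopped with detection reagent, read after 20 min. Ketoconazole served as control.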
# [9] = target: Cytochrome P450 2C9 (Homo sapiens) (UniProt P11712); assay: Cytochrome P450 family 2 subfamily C member 9 (CYP2C9) small molecule antagonists: luciferase biochemical (cell-free) qHTS assay (AID 1645842; active = well fitted curve in the direction sought with a large enough effect in the repeat runs; an effect the other way counts as inactive or inconclusive; note: nearly all actives have a fitted effect of over 55% in size)
# Summary of the method: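 P450-Glo CYP2C9 system: proluciferin substrate with enzyme in mix containing 0.4% BSA, 10 min at room temperature, then NADPH regeneration solution added and incubated 1 h at 37C. Detection reagent stopped reaction; luminescence read after 20 min as RLU.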
# [10] = target: Cytochrome P450 2C19 (Homo sapiens) (UniProt P33261); assay: qHTS for inhibitors of CYP2C19 against the NCATS DSHEA and TCM libraries (AID 1919974);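 note: luminescence from luciferin released by CYP2C19 oxidation of a pro-luciferin substrate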
# Summary of the method: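 Isoform-specific enzyme and substrate levels; enzyme-free wells as background. Reaction: 1x NADPH regenerating system, 30-45 min, room temperature, shielded from light; luminescent detection reagent added, 30 min.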
# [11] = target: Nuclear receptor subfamily 1 group I member 2 (Homo sapiens) (UniProt O75469); assay: Dual reporter qHTS for agonist of Pregnane X Receptor (hPXR) against the NCATS DSHEA and TCM libraries: Luminescence readout (AID 1920059)
# Summary of the method: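 Luminescent PXR reporter read (ONE-Glo) after a CellTiter-Fluor viability read, following 24 h, 37C treatment of HepG2 cells stably carrying hPXR-Luc.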
# [12] = target: Muscarinic acetylcholine receptor M1 (Rattus norvegicus) (UniProt P08482); assay: qHTS Assay for Antagonists of Acetylcholine Muscarinic M1 Receptor: Kinetic Measurement of Intracellular Calcium Response (AID 943); note: potency is the fitted concentration of half-maximal effect; nearly all actives have a fitted effect of over 75% in size
# Summary of the method: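 Quantitative HTS in CHO-M1 (rat receptor) cells: 10 min compound exposure ahead of 100 nM carbachol, Fluo-4 fluorescence followed 4 min, value expressed as peak-to-basal ratio.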
# [13] = Counterscreen for APE1 Inhibitors: Fluorescent Dye Displacement Assay (AID 2564);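 note: loss of thiazole orange fluorescence as the dye is displaced from duplex DNA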
# Summary of the method: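 Counterscreen flags promiscuous DNA binders: compounds displacing ThO from duplex DNA (abasic THF site, 50 nM) reduce 540 nm emission (480 nm excitation). ThO 250 nM final; Tris-HCl pH 7.5 with NaCl, MgCl2 and Tween-20.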
# [14] = target: Endonuclease 4 (Escherichia coli (strain K12)) (UniProt P0A6C1); assay: Counterscreen for APE1 Inhibitors: qHTS Assay for Inhibitors of Endonuclease IV (AID 2565)
# Summary of the method: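 The reaction buffer contained 50 mM Tris-HCl pH 7.5, 50 mM NaCl, 2 mM MgCl2, 1 mM DTT and 0.01% Tween-20. Incision of a 50 nM fluorophore/quencher THF substrate by 2 nM enzyme was measured kinetically.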
# [15] = target: DNA repair nuclease/redox regulator APEX1 (Homo sapiens) (UniProt P27695); assay: Confirmation qHTS Assay for Inhibitors of the Human Apurinic/apyrimidinic Endonuclease 1 (APE1) (AID 2572);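 note: fluorescence gain from purified APE1 cutting a TAMRA/BHQ-2 THF abasic duplex; nearly all actives have a fitted effect of over 30% in size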
# Summary of the method: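 Inhibition is measured on a short double-stranded THF-site oligo, 50 nM final, whose incision relieves BHQ-2 quenching of TAMRA. After 15 min enzyme–compound preincubation at RT, three reads a minute apart are taken.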
# [16] = target: DNA repair nuclease/redox regulator APEX1 (Homo sapiens) (UniProt P27695); assay: qHTS FP-Based Assay for Inhibitors of the Human Apurinic/apyrimidinic Endonuclease 1 (APE1) (AID 2573)
# Description: The apurinic/apyrimidinic endonuclease APE1 is the primary mammalian enzyme responsible for the removal of abasic (or AP) sites in DNA and functions centrally in the base excision DNA repair (BER) pathway. […] Thus, targeting APE1 could improve the efficacy of current treatment paradigms by promoting selective sensitization or protection of diseased and normal cells, respectively.
# In order to gain insight into the mode of action of confirmed APE1 inhibitors, we implemented a miniaturized fluorescence polarization assay designed to report on compounds which competitively displace ds-DNA substrate. The fluorescence polarization assay has been implemented in 384- and 1536-well format for binding of TAMRA-labeled double-stranded DNA probe not containing a quencher. The binding of protein to DNA is inhibited by ATA, a general inhibitor of APE1 activity.
# See also related primary fluorogenic assay (AID 2517). […]
# Three uL of enzyme were dispensed to 1536-well Greiner black solid bottom plates. […] The plates were immediately transferred into ViewLux High-throughput CCD imager (Perkin-Elmer) in order to measure the reaction progress in kinetic mode (three reads every 60 seconds) using 525 nm excitation and 598 nm emission fluorescence protocol. The fluorescence intensity difference between the third and the first time points was used to compute reaction progress.
# [17] = test system: DFO2036; assay: qHTS profiling for inhibitors of Plasmodium falciparum proliferation (AID 504749); note: nearly all actives have a fitted effect of over 60% in size; settings: P. falciparum in erythrocytes, SYBR Green DNA, 72 h; series mostly up to 28.7 µM
# Summary of the method: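 In a 72 h erythrocytic culture (37 C, humidified, 5% CO2) at 2.5% hematocrit and 0.3% starting parasitemia, compounds were tested; SYBR Green I in detergent lysis buffer stained parasite DNA overnight.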
# DNA repair nuclease/redox regulator APEX1 (Homo sapiens), sequence (P27695 whole entry, looked up): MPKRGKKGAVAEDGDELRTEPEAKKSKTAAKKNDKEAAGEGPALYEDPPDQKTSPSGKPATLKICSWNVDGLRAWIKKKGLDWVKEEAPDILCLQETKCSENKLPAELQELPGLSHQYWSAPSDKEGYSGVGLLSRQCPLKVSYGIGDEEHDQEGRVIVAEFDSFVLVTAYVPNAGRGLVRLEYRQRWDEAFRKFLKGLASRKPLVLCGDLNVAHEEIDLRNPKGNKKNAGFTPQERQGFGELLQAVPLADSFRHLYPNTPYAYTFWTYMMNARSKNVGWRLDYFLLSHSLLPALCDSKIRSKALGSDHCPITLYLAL
# Dual specificity protein kinase CLK4 (Homo sapiens), sequence (Q9HAZ1 whole entry, looked up): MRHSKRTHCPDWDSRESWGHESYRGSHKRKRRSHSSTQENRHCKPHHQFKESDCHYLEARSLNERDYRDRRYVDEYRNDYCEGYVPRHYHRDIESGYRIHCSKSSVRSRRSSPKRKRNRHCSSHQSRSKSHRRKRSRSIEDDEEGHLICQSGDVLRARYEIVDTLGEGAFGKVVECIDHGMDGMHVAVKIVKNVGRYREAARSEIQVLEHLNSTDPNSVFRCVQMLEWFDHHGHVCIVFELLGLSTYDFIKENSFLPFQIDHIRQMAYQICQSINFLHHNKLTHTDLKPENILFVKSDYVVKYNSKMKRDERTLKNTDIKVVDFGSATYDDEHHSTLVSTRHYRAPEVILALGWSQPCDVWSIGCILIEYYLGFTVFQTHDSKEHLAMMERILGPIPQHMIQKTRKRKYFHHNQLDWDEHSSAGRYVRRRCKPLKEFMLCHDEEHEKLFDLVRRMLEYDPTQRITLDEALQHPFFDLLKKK
# Cytochrome P450 2D6 (Homo sapiens), sequence (P10635 whole entry, looked up): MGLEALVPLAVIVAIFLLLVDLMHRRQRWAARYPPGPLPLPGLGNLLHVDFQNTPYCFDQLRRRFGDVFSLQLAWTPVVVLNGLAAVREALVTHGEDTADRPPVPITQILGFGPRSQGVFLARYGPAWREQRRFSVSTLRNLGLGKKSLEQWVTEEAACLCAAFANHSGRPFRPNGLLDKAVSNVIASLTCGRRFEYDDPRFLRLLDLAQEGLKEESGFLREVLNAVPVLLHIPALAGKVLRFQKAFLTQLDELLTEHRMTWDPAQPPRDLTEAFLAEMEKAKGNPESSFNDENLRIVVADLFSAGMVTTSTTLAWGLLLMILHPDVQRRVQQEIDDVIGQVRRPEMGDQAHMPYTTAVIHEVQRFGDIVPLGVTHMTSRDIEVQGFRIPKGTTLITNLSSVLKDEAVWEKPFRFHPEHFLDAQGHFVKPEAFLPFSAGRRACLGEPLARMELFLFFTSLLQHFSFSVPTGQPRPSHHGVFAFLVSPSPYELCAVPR
# Muscarinic acetylcholine receptor M1 (Rattus norvegicus), sequence (P08482 whole entry, looked up): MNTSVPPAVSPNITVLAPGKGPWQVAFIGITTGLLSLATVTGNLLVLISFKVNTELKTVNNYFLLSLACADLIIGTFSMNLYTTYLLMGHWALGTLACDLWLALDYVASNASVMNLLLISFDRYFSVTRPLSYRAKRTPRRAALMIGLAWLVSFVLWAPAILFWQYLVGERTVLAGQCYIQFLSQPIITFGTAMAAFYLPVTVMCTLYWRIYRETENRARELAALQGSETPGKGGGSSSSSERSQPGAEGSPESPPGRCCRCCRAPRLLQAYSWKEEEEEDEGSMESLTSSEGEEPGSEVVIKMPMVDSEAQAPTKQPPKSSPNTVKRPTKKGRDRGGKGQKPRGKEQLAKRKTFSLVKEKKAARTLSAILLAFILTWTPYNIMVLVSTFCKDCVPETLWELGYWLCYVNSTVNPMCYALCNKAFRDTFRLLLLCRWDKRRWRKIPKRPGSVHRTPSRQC
# Cytochrome P450 2C19 (Homo sapiens), sequence (P33261 whole entry, looked up, canonical isoform): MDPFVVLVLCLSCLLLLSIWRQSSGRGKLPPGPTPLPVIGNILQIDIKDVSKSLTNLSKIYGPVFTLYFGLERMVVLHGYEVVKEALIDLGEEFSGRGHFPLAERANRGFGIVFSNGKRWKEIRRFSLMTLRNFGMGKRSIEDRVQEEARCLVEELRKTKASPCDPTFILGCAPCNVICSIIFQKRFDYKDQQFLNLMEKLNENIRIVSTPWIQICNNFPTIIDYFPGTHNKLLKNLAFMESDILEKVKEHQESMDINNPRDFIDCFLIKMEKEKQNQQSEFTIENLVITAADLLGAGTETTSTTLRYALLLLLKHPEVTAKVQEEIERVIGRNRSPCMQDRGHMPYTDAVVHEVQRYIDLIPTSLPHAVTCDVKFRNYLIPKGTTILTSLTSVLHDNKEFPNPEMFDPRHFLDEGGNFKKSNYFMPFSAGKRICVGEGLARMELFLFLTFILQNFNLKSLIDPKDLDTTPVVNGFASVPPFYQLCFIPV
# Nuclear receptor subfamily 1 group I member 2 (Homo sapiens), sequence (O75469 whole entry, looked up): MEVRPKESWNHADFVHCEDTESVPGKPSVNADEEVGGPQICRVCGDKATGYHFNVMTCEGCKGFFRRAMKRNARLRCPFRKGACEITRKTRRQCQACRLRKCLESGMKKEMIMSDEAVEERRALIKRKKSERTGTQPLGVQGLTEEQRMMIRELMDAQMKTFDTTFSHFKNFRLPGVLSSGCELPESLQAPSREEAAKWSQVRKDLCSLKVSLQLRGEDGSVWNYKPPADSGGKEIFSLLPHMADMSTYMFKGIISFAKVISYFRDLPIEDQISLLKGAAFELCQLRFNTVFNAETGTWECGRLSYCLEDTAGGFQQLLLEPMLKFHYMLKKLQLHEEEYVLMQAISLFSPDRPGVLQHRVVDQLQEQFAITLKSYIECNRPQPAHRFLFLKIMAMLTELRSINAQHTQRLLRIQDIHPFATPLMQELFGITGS
# Cytochrome P450 3A4 (Homo sapiens), sequence (P08684 whole entry, looked up): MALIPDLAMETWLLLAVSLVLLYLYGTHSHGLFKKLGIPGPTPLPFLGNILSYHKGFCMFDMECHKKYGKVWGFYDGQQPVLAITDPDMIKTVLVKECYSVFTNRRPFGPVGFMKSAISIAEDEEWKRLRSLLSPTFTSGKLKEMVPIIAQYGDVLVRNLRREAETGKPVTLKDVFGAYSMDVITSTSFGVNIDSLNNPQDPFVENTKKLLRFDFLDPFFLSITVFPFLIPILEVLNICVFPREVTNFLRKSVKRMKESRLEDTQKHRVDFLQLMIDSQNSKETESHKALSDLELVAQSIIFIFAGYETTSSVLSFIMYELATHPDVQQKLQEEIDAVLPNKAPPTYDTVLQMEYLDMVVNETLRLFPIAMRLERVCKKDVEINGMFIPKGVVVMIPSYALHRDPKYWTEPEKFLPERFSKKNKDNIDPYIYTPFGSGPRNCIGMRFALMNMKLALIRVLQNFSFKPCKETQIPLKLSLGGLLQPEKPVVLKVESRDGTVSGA
# Glutathione peroxidase 1 (Homo sapiens), sequence (P07203 whole entry, looked up): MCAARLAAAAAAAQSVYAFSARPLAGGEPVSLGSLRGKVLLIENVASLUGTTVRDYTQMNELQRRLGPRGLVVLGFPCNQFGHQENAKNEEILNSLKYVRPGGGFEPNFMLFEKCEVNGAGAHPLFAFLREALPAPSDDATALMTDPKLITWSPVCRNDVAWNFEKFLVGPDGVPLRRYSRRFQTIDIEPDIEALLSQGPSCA
# Phospholipid hydroperoxide glutathione peroxidase GPX4 (Homo sapiens), sequence (P36969 whole entry, looked up): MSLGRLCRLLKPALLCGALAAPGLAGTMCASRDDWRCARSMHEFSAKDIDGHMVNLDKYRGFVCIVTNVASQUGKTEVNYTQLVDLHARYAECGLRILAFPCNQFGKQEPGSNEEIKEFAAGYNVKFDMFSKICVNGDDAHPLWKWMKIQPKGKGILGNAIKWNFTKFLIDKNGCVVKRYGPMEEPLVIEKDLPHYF
# Cytochrome P450 2C9 (Homo sapiens), sequence (P11712 whole entry, looked up): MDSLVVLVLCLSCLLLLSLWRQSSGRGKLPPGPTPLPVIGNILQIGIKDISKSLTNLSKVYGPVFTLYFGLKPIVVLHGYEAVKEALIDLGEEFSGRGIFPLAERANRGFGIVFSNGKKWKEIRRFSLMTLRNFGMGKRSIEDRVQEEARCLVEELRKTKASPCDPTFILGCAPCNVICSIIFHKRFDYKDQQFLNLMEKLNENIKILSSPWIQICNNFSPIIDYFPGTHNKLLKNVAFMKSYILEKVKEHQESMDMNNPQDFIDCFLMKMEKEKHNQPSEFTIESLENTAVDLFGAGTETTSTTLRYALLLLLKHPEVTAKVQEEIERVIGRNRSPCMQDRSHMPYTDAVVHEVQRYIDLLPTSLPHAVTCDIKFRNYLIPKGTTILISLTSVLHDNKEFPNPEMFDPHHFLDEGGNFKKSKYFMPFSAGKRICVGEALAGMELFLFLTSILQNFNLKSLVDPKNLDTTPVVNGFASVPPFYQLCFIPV
# Tumor susceptibility gene 101 protein (Homo sapiens), sequence (Q99816 whole entry, looked up, the tested form may be a part): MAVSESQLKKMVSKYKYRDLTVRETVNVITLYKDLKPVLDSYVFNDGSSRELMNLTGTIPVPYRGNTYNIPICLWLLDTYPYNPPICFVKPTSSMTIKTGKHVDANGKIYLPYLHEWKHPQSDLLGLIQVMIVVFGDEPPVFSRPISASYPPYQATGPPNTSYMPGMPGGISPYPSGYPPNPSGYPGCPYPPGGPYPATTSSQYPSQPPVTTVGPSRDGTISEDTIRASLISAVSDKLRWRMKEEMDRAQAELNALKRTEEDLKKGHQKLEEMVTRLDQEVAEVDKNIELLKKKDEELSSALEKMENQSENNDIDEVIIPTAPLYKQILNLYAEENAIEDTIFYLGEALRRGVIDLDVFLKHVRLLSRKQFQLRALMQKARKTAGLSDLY
structure (smiles),measurement,setting,value
Clc1ccccc1-c1cncnc1NCCc1cnc[nH]1,outcome,[1],inactive
O=C(O)C1=CCCN(CCOC(c2ccc(C(F)(F)F)cc2)c2ccc(C(F)(F)F)cc2)C1,Potency,[2],inactive
same,"activity change, negative = inhibition",[3],-6.97%
same,Potency,[4],inactive
same,Potency,[5],inactive
CC1=NCCc2c1[nH]c1cc(O)ccc21,Potency,[6],3.26 µM (active)
same,Potency,[7],12 µM (active)
same,outcome,[8],inactive
same,Potency,[9],inactive
C=CCc1ccc2c(c1)OCO2,Potency,[10],inactive
same,Potency,[11],inactive
O=C(OC1CCN(CCCl)CC1)C(c1ccccc1)c1ccccc1,Potency,[12],0.112 µM (active)
CCNC[C@H](O)c1cccc(O)c1,outcome,[13],inactive
same,outcome,[14],inactive
same,outcome,[15],inactive
same,outcome,[16],inactive
CC(=O)O[C@H]1CC[C@@]2(C)C(=CC[C@@H]3[C@H]2CC[C@]2(C)C(=O)CC[C@H]32)C1,Potency,[17],inactive
